Screening data as filed in PubChem BioAssay.
Hits are enriched below; roughly 2.8% of the tested compounds scored in any of these assays.
SENP7 block – SENP7 protease inhibition. AID 434973. recombinant SENP7, Z-RLRGG-aminoluciferin luminescence, 40 min. 330,000 tested, 1.5% active. Q9BQF6. inhibition, % at 5 µM;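 active = inhibition above about 50% at the single test dose, limit read from the data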;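 also: plate controls were DMSO with enzyme for no effect and no enzyme buffer wells for full effect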
SENP8 block-1 – SENP8 (human) protease inhibition; Q96LD8; recombinant SENP8, Nedd8 substrate fluorescence; inhibition, % at 20 µM; 360,000 tested, 0.64% active; AID 602440; in the data active = inhibition mostly above about 40%, no sharp cut-off; inactive = mostly below about 27%
Platelet DG rel – platelet dense granule release activity; 300,000 tested, 0.22% active; human platelet-rich plasma, SFLLRN dense granule ATP release, luminescence; inhibition, %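 (compounds screened at 7.5 µM in platelet-rich plasma)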;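 active = mean replicate score, as percent of positive control, at or above 50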
SENP6 block – inhibitors of human SENP6 protease. Q9GZR1. Recombinant SENP6 catalytic domain, aminoluciferin luminescence. inhibition, % at 10 µM. 330,000 tested, 1.8% active. AID 2599;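 active = inhibition above about 50% at the single tested dose, limit read from the data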;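 also: plate controls were DMSO wells with enzyme for no effect and DMSO wells lacking enzyme for full effect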
Target sequence (Q9GZR1 628-1112 limits assumed): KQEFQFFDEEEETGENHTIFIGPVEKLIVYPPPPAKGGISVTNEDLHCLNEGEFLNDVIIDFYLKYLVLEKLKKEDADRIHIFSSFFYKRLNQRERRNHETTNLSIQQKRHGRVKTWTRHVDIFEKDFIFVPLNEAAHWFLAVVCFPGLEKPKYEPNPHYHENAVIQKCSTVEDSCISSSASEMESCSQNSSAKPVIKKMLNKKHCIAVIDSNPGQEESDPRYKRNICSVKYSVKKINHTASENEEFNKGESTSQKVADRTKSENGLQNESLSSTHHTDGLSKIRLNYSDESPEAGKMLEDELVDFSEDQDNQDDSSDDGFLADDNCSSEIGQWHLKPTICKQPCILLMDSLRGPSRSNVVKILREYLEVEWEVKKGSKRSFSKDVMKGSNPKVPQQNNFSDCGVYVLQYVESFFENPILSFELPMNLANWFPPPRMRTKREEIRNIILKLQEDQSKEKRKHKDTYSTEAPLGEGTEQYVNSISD
HSP90 refold inh – inhibitors of HSP90 luciferase refolding in rabbit reticulocyte lysate. 290,000 tested, 0.91% active. luciferase refolding luminescence, 3 h. inhibition, % at 5.6 µM;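 active = inhibition above the screen-wide mean plus 3 SD, computed separately per campaign, cut at about 16% in these data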;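 also: 0% = DMSO wells and 100% = 60 µM geldanamycin wells; inhibitors lower the luminescence because luciferase stays unfolded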
SENP8 block-2 – inhibitors of human SENP8 protease | 330,000 tested, 1.2% active | inhibition, % at 10 µM | purified SENP8, Z-RLRGG-aminoluciferin cleavage, luminescence | Q96LD8; in the data active = inhibition above about 50%
SENP8 confirm – human SENP8 inhibition, confirmed | Recombinant SENP8, Z-RLRGG-aminoluciferin luminescence, 60 min | AID 488912 | shares compounds with SENP7 block | 6,200 tested, 40% active | inhibition, % at 12.5 µM;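 active = mean inhibition across replicates above about 50%, limit read from the data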
SENP6 confirm – human SENP6 inhibition, confirmed; shares compounds with SENP7 block; recombinant SENP6, Z-RLRGG-aminoluciferin luminescence; inhibition, % at 12.5 µM; 6,200 tested, 58% active; AID 488915
SENP7 conf – confirmation of human SENP7 protease inhibitors | shares compounds with SENP7 block | recombinant SENP7, Z-RLRGG-aminoluciferin luminescence, 40 min | inhibition, % at 12.5 µM | 6,200 tested, 69% active | AID 488917
Casp3 select – selectivity test for SENP inhibitors: human caspase-3 inhibition. 6,200 tested, 60% active. purified caspase-3, Z-DEVD-aminoluciferin luminescence, 60 min. inhibition, % at 12.5 µM. shares compounds with SENP7 block;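 active = mean inhibition above about 50%, limit read from the data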;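 also: plate controls were enzyme with DMSO for no effect and wells without caspase-3 for full effect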
SENP luc ctr – counter-screen for SENP inhibitors: luminescence interference; shares compounds with SENP7 block; Pre-incubated SENP8/Z-RLRGG-aminoluciferin, luciferase luminescence interference; inhibition, % at 12.5 µM; 6,200 tested, 39% active; AID 488919;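 active = mean inhibition above about 50% when retested at one dose, limit read from the data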;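 also: plate controls were DMSO wells with completed reaction for no effect and substrate without enzyme for full effect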
* marks the source's active call; other numbers are inactive results; . = no result shown.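 The calls were made as follows, unless noted: active = mean inhibition above about 50% in the one-dose retest (limit read from the data); inactive = the rest.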

SMILES	SENP7 block	SENP8 block-1	Platelet DG rel	SENP6 block	HSP90 refold inh	SENP8 block-2	SENP8 confirm	SENP6 confirm	SENP7 conf	Casp3 select	SENP luc ctr
CC(=O)NCCCc1nc2ccccc2n1Cc1c(F)cccc1Cl	5	21	-20	3	3	7	.	.	.	.	.
COc1cc(OC)cc(C(=O)Nc2cccc(C(C)=O)c2)c1	68*	21	2	65*	1	39	58*	53*	82*	78*	63*
Cc1nc(C)c(-c2ccccc2)c(=O)[nH]1	11	11	-9	-27	-4	-9	.	.	.	.	.
COc1ccc(C=NCCc2ccc(OC)c(OC)c2)cc1OC	.	-3	.	.	.	.	.	.	.	.	.
c1ccc(-c2ccc(-c3cn4c(n3)CCC4)cc2)cc1	73*	-444	24	87*	8	69*	80*	80*	95*	66*	60*
O=C(COc1ccccc1)c1ccccc1	.	12	.	.	.	.	.	.	.	.	.
Cc1ccc(NCN2C(=O)C3C4C=CC(C4)C3C2=O)cc1 (stereo not given)	-7	16	-1	-13	8	-2	.	.	.	.	.
O=C(Cn1nnc(-c2ccc3c(c2)OCO3)n1)Nc1ccccc1C(=O)O	60*	-4	-9	89*	0	80*	48	87*	97*	87*	87*
CCN1CCN(C(CCc2ccccc2)C(=O)NC2CCCCC2)CC1 (stereo not given)	.	14	.	.	.	.	.	.	.	.	.
COc1ccc(N(CC(=O)NCc2ccncc2)S(=O)(=O)c2ccc(C)c([N+](=O)[O-])c2)cc1	1	22	-2	85*	-7	0	-2	0	-2	-1	0
COc1cc(OC)cc(-c2nc(-c3cccs3)no2)c1	32	-17	6	-27	1	-1	.	.	.	.	.
COc1ccc(-c2cc(=O)c3cc(O)ccc3o2)cc1	78*	3	13	69*	2	53*	-21	47	87*	73*	47
CCN(CC)c1ccc(C(=O)OCC(=O)Nc2ccc3[nH]c(=O)[nH]c3c2)cc1	13	-33	4	-9	1	-1	.	.	.	.	.
CC(NC(=O)CCSCc1ccccc1F)c1ccccc1 (stereo not given)	5	22	3	12	0	3	.	.	.	.	.
C/C(=N\OC(=O)c1c(-c2c(F)cccc2Cl)noc1C)c1nccs1	-10	16	-10	0	-4	1	.	.	.	.	.
COc1ccc2[nH]c(-c3ccccc3)cc2c1	90*	-307	15	92*	6	86*	13	89*	99*	61*	27
Fc1ccc(-c2nc(-c3cnccn3)no2)c(Cl)c1	85*	13	15	88*	5	81*	85*	85*	96*	94*	50
O=c1[nH]c(C2CCN(S(=O)(=O)/C=C/c3ccccc3)CC2)nc2c1nnn2Cc1ccccc1	-4	21	-2	-35	2	1	.	.	.	.	.
O=c1cc(-c2ccccc2)nc2cc(-c3ccc(F)cc3)[nH]n12	43	-488	1	87*	.	79*	-4	2	4	12	2
CC(C)(C)c1ccc2c(c1)C(=O)c1ccccc1C2=O	96*	19	9	96*	-3	66*	-2	59*	82*	44	44
CC(C)CC(=O)NS(=O)(=O)c1ccc(N)cc1	-4	15	-2	-15	3	1	.	.	.	.	.
CCOC(=O)/C=C/c1ccc2oc3ccccc3c(=O)c2c1	92*	-30	11	94*	-3	83*	-1	4	60*	3	2
COc1ccc(C(=O)Nc2sc3c(c2C#N)CCN(C(C)=O)C3)cc1	6	-362	7	79*	1	4	-21	-16	-5	-7	-4
CCC(C)(C)NC(=O)CN(C(=O)CNS(=O)(=O)c1ccc(F)cc1)c1ccc2c(c1)OCCO2	-2	12	0	12	-2	-10	.	.	.	.	.
CCN(CC)c1ccc(NC(=O)COC(=O)c2cccs2)cc1	56*	6	2	53*	1	23	29	26	62*	47	3
SMILES	SENP7 block	SENP8 block-1	Platelet DG rel	SENP6 block	HSP90 refold inh	SENP8 block-2	SENP8 confirm	SENP6 confirm	SENP7 conf	Casp3 select	SENP luc ctr
Cc1ccc2nsnc2c1S(=O)(=O)N(CCO)Cc1cc2cc3c(cc2[nH]c1=O)OCCO3	71*	-165	10	-32	6	-5	-10	-6	-13	-2	2
CCOC(=O)c1sc(NC(=O)c2cccnc2)nc1C	4	-2	-12	21	.	10	.	.	.	.	.
CC(=O)Cc1nsc(NC(=O)c2oc(-c3ccccc3Cl)cc2C)n1	5	-179	0	0	-3	4	.	.	.	.	.
N/C(=N/OC(=O)c1cccc([N+](=O)[O-])c1)c1cccc([N+](=O)[O-])c1	-5	26	-5	-19	0	-10	.	.	.	.	.
CCc1ccc(NC(=O)c2ccc3ncsc3c2)cc1	.	.	0	.	-5	.	.	.	.	.	.
CSCc1ccc(C(=O)Nc2ccc(C(N)=O)cc2)cc1	86*	3	24	82*	4	74*	-11	-3	14	55*	4
O=[N+]([O-])c1cc(NCCO)c(N2CCCCCC2)c2nonc12	12	16	4	56*	5	44	-2	2	-2	-3	-3
Cc1ccc(CCC(=O)Nc2nccs2)o1	92*	13	-2	4	-1	3	0	-2	-8	-1	-2
CCc1ccc(/C=C2/SC(=S)N(CCC(=O)Nc3ccc(C(=O)O)cc3)C2=O)cc1	75*	22	-1	22	3	85*	12	11	2	3	-1
Cc1ccc(OCC(=O)OCC(=O)N2c3ccccc3CC2C)cc1C (stereo not given)	-5	-6	.	11	.	1	.	.	.	.	.
Cc1ccsc1C=C1C(=O)c2ccccc2C1=O	69*	31	9	11	3	44	74*	66*	79*	69*	37
